# Assay results: paper PMC12136788
# Substitutions are numbered along the chain they refer to. Over roughly 24,000 sequences, “enrichment r” has its median near 0.99; the highest 2% begin near 3.7. This excerpt belongs to a sample that is enriched for the highest values.
# T1: UNK ZnF1-3 (human, UniProt Q9C0B0 31-174)
# T1 sequence: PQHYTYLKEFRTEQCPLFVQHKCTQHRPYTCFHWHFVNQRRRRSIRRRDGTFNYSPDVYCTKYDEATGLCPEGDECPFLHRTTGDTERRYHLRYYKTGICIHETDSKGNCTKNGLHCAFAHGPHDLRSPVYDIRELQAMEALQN
# B1: chr1:220276048:220276049:+_ENSG00000067704_ENST00000302637|hu_hu|hu_hu_hu_mus_True|48_78 (ssRNA)
# RNA: GGGAGUUCUACAGUCCGACGAUCGCAAAUUGCCUGGUUGGCGGGAAUUGUCCAAGGUUGUGUGGUCCAAACUAAAACGCUAACAGGAGAUGAACCAUCUGUAAGAGACUCCAACUUCGGAGGAGGUCUCAGGAGGGGGAAUCUCAACAGAGGAUUGAGCAUCA
# B2: chr1:220276048:220276049:+_ENSG00000067704_ENST00000302637|hu_hu|hu_hu_hu_mus_True|1_38 (ssRNA)
# RNA: B1 RNA with U57C, U60G, A87G, A93G, C94G, G100A, G138A, C142U
# B3: chr2:114709107:114709108:+_ENSG00000115091_ENST00000536059|hu_mus|FALSE|FALSE (ssRNA)
# RNA: GGGAGUUCUACAGUCCGACGAUCAGAGAGGACAAUGUUCUUGUAGAGAGGACGCCGGACAUCAAUGGGGCAAUUCUGAAUGACUUCAUCUACAACUUCUGAGAUAGGUUGUGUAAAAUCUGGAUUAGCAAACUCUGGAUGGAACAACAGAGGAUUGAGCAUCA
# B4: chr2:9570881:9570882:+_ENSG00000119203_ENST00000238112|hu_mus|hu_hu_hu_mus_False|28_58 (ssRNA)
# RNA: GGGAGUUCUACAGUCCGACGAUCACUUGUCUUCUGAAGGAACCAGGGCAGGGCUCCACAGUGAUCCAAAUGGAAAUGACUAAUUAACAGAAGGUCGAUCUCAGCUGGGUCAAUUAAGUCAAUGUAAGGAAGGGCAUCCAUUCCCAACAGAGGAUUGAGCAUCA
# B5: chr1:220276048:220276049:+_ENSG00000067704_ENST00000302637|hu_hu|hu_hu_hu_mus_True|8_28 (ssRNA)
# RNA: GGGAGUUCUACAGUCCGACGAUCGCAAAUUGCCUGGUUGGCGGGAAUUGUCCAAGGCUGGGUGGUCCAAACUAAAACGCUAACAGGGGAUGAGGCAUCUGUAAGAGAUGCCAAUUUCGGAGGAGGUUUUAAGAGAGGGAAUCUCAACAGAGGAUUGAGCAUCA
# B6: chr5:141234466:141234467:-_ENSMUSG00000000149_ENSMUST00000000153|mus_mus|motif|central (ssRNA)
# RNA: GGGAGUUCUACAGUCCGACGAUCAGGACAAUAGUCAAGGGUAACAGUGAAAUUAAAAUUAAAAAAAAAAAUACAAACGCCGGAGGUCUGGGAGAAACCUGACUACAAUCUACGUGGAGAAACUUGUAAAUGACUCCAGCCUGGCAACAGAGGAUUGAGCAUCA
# B7: chr5:141234466:141234467:-_ENSMUSG00000000149_ENSMUST00000000153|mus_mus|FALSE|FALSE (ssRNA)
# RNA: B6 RNA with G81U, G82A
# B8: chr20:21346065:21346066:+_ENSG00000088930_ENST00000377191|hu_hu|FALSE|FALSE (ssRNA)
# RNA: GGGAGUUCUACAGUCCGACGAUCUCCUGGAAGCAUUACAGCUUUAAAAAUGUAAUCUUCAGCAAACUGUGGGUCUUUAAAAUUAAUACUGACUACAGUGUUCUGUGUCAGAUCCCUUAACAUAGGAACAGGAGAACAUACUAUCAACAGAGGAUUGAGCAUCA
# B9: chr1:59924863:59924864:+_ENSMUSG00000067336_ENSMUST00000087435|mus_hu|FALSE|FALSE (ssRNA)
# RNA: GGGAGUUCUACAGUCCGACGAUCGCUGCCAAAUUUUAGCCGGGGCUCUUUUGUUGAAUUUUUGGUGUUCAAAGGCAAACUAGUAGGUCUCUUGGGAAGGUUCUGCUGCUUGGGGAGAGGAUAGAUCUGAGUAGGCAGAACAUCCAACAGAGGAUUGAGCAUCA
# B10: chr17:13115065:13115066:+_ENSMUSG00000068039_ENSMUST00000151287|mus_hu|motif|central (ssRNA)
# RNA: GGGAGUUCUACAGUCCGACGAUCAAUAGUUGCUCCAGAAGCUUUGGCAAUGCGUUUAAGGUCCCUUUUUAAAACUCUUCGGACUGCCAUAGCACCAGCCUCCACAAAAUACUUCAGACACAUAUCAUCAAUUCCACCAGUGGUCAACAGAGGAUUGAGCAUCA
# B11: chr7:112906983:112906984:-_ENSMUSG00000036862_ENSMUST00000078482|mus_mus|FALSE|FALSE (ssRNA)
# RNA: GGGAGUUCUACAGUCCGACGAUCUGGGGAGAUAACUGGAGUCCCUGGUGGUGCAUUUUCACGGAGCACAGCCUCACUACUAGUUCUGGGAAAGCGGGGUCCACGCUCAGGCUCUCCCUGUAUUCCAACAACGACCACACCAGUCAACAGAGGAUUGAGCAUCA
# B12: chr12:48362563:48362564:+_ENSG00000134291_ENST00000256686|hu_hu|hu_hu_hu_mus_False|18_58 (ssRNA)
# RNA: GGGAGUUCUACAGUCCGACGAUCUCCGUCAAGCCCUUCGAUAGACCCUUGCGGGGGAAACUGUAAUCACUUUGUAUUUCUAAAAAAAAGAAACGCCAAAAACUUUCCAAAAAGCGGUUCAAAAAGCAGGCGGGAGGGGGAGGUCAACAGAGGAUUGAGCAUCA
# B13: chr4:140556289:140556290:+_ENSMUSG00000036622_ENSMUST00000037055|mus_mus|mus_mus_mus_hu_False|18_68 (ssRNA)
# RNA: GGGAGUUCUACAGUCCGACGAUCGAUGGAGCUCACCAGGCCCCCUUUUGCCGUGCAGAACCCUGUGCGAGUCACCACUGCCAGGACGUGCGGUCCCACAUAGGCCCGGGCCUGCAAAAUGAGGGUGCCGCAGAAGAGUGUGUGCAACAGAGGAUUGAGCAUCA
# B14: chr2:176857141:176857142:-_ENSG00000144320_ENST00000272748|hu_hu|motif|central (ssRNA)
# RNA: GGGAGUUCUACAGUCCGACGAUCUUUUUGUAAUCUCUGAUUUUUUUCCCUAAAUUCUUCCAAUGCUUGAAUUUCCUUAUCGGUACUUUCUAGAACUUCUACAGUUGAAGGUUUUGUCCUCCAUCGAGAAAAUAAUCCACCCAUCAACAGAGGAUUGAGCAUCA
# B15: chr4:144461564:144461565:+_ENSG00000153147_ENST00000283131|hu_hu|motif|central (ssRNA)
# RNA: GGGAGUUCUACAGUCCGACGAUCCCUCCCUUGUUGAAUGACUAUUGAAUCCAGUCUGAGUUUCAUCUCAGCACGUUCGGCGGUUCUUUCUUCUACAGUGUUAUCAGUUAUAAAGCGGAACACUCUGACUGUCUUAGUCUGCCCCAACAGAGGAUUGAGCAUCA
# B16: chr12:493273:493274:-_ENSG00000073614_ENST00000399788|hu_mus|hu_hu_hu_mus_False|28_108 (ssRNA)
# RNA: GGGAGUUCUACAGUCCGACGAUCUUUUCUCUCUACCACAGGGAUCUUCAAUGUAGAUCCUUGAAGUUCCCAAAAUUUUGCCAGUUGAUCCAAGAAGUCCAAUCUUACUCUGGUCAUUGCCUCAAGUUCAUUCAGGCGCUGGACCAACAGAGGAUUGAGCAUCA
# Target: T1, UNK ZnF1-3
# Experiment: nsRBNS (natural sequence RNA bind-n-seq); RBNS binding buffer (assumed for nsRBNS): 25 mM Tris pH 7.5, 150 mM KCl, 3 mM MgCl2, 0.01% Triton X-100, 500 ug/ml BSA, 20 U/ml SUPERase-In, 4 C; UNK is unkempt and MSI1 is Musashi-1; names of the RNAs are library labels; protein concentration not given here; high values mean tight binding
row,Binder,binding signal
1,B1,1.31 enrichment R
2,B2,3.48 enrichment R
3,B3,1.28 enrichment R
4,B4,1.47 enrichment R
5,B5,2.55 enrichment R
6,B6,11.3 enrichment R
7,B7,14.8 enrichment R
8,B8,1.24 enrichment R
9,B9,1.44 enrichment R
10,B10,1.25 enrichment R
11,B11,0.989 enrichment R
12,B12,1.93 enrichment R
13,B13,0.954 enrichment R
14,B14,0.655 enrichment R
15,B15,0.923 enrichment R
16,B16,0.902 enrichment R
